Our source for the binding signal values is PMC12864922, “TDP-43 directly inhibits mRNA accumulation in neurites through modulation of mRNA stability”.

Over roughly 9,900 sequences, “r (bound/input frequency ratio)” has its median near 0.7; the highest 2% begin near 6.5. The list comes from a sample in which the highest values are over-represented; it also holds similar and randomly drawn sequences.

To fix the notation:
B1: ENSMUSG00000032194.22|Kank2 (ssRNA)
RNA: GGGAGUUCUACAGUCCGACGAUCGCUUCGAUAUCCGCAUGCUAUCCCUCUGUCCCAUUCUGCCUCGGCAUUCCUCAGCCCCUGAACUUCCCUGAGGGAGCCCUGACAUCUACCAGGCUCAAGCUCCUGGAAGCCUUUCCCAGCACCCUGGGUUCAAAGCCAGAAAGCCAAGCUACAUUCUCCUCCCAGUUGGCACCAGUUGACAACGCCUUGGGUGUGGGUUUCUUGUAAAGAACAUAGAGAACAAUCAGCCGGCAAUUAUGGGAGGAGGAAGGGGGGGCAAGAAGAGAAAAUACUGUAUUCUCUCUUGCGGUCGCACUAGUGUGGAAUUCUCGGGUGUCAAGG
B2: ENSMUSG00000035202.148|Lars2 (ssRNA)
RNA: GGGAGUUCUACAGUCCGACGAUCGCUUCGAUAUCCGCAUGCUAUCUCCAACACGAAAAAAGCAAGGCAACUCUACCAAAGAAACUAAUUACAUACUUGUAUUCCCAAUAUGUGAGAAGCUGAGGAAGGAGGAUCAUGAGUUUAAAGCCAUCCUUGGUUACAUGAGACUCUUGUCUCAAAGAACUACCAGGGAUCCUAAUGGACAACAAAGGUUGAAAACCAUUGAAUUAAUAAAUGUUGUGAACCAUAAUUUCUACCCAGUCCUUCUUCCUUCAUUUUCAUCUCAUCUGGGAUAAGUUUAGCCCUCUUGCGGUCGCACUAGUGUGGAAUUCUCGGGUGUCAAGG
B3: ENSMUSG00000043670.75|Diras1 (ssRNA)
RNA: GGGAGUUCUACAGUCCGACGAUCGCUUCGAUAUCCGCAUGCUAUUUGAUCCCUGUGGAUCUGAAAACAGGGACCUGGCUAAGGAACUGCUCAUCCCAGUCAGGCCCAGAGAGGUUACCUUGCCUCUCCAUCUCUGUCCCUGUGUGCCCAGCCAUGCCCACUGUCCCUGUCCCUCACAUUCUAUCACUGUGACCUCUGGGGAGUGCCCAUUGACCUCAUCUUCCUUCACUAAUAUCUUAUUUCUUUCACCUGAUCCUGUCCUUUCCCCGUGACCUCUGACCUGUGGCCUUCCCUGGGUCCAGAACUCUUGCGGUCGCACUAGUGUGGAAUUCUCGGGUGUCAAGG
B4: ENSMUSG00000058297.201|Spock2 (ssRNA)
RNA: GGGAGUUCUACAGUCCGACGAUCGCUUCGAUAUCCGCAUGCUAAGGAAAUGGUUCCCUCUUGCCCCGACCAAUAGAAGGGCGUGUCCCCGAGACCCUUGUGAGGAACCACGGGGAGCUGUGACUUCCUGUGCCCAGAAGGUCCUGGAGGAGAGGCCCCAAAGCCUUAGUCCUCUCAGCCAUGACUUUCCUCUGUCUCAAGGGUCCCCAAGAUGGCCCUAGAAGAACCAUGCCCCAGACUCUAUUUAAAGCCCUAUAGCAUAUAUGAAUAGAGAACGGUGUAUCUAUCAGAGGGGACCACACUGCUCUUGCGGUCGCACUAGUGUGGAAUUCUCGGGUGUCAAGG
B5: ENSMUSG00000061578.1546|Ksr2|104:108 (ssRNA)
RNA: GGGAGUUCUACAGUCCGACGAUCGCUUCGAUAUCCGCAUGCUAAGAUCAUUUAUAAAGUUUUCUACACUUCUCAAAAAAAAAAAUAUUUCUAACCUUGGCUGUUGGACAGUCUGUGAGCCUGUGAGCCGGCAAGCCUGUUGUUUCUACACAUUAGUGCAAUGUUAGUGAGAAUCCAGUGUCUGAGUUAUUAAUGCCAAUAAAGAAUUUGAGAAUUACUGCAUCCGCUGCUGUCACUCCAGGUCAGAACUCUGCUGUUGUCUGUUGGAUGGAAGGAAGCUCCAGAGUGAGGAACAAUGGUUGCUCUCUUGCGGUCGCACUAGUGUGGAAUUCUCGGGUGUCAAGG
B6: ENSMUSG00000029636.29|Wasf3|57:61;103:107 (ssRNA)
RNA: GGGAGUUCUACAGUCCGACGAUCGCUUCGAUAUCCGCAUGCUAUCUCUGCACCCUCACAGUGGUAUUUCCCUGUAGCUUUAGUCCCUUUUGUAUUAACACACACAUUUGCUUCUGCACAUCCUUCUGGAUUUGUUGAGUAUUUACACACAAAUACUUAAGUGCCACAGAACACAGCACACCGUGCUGCACACCAGGAAACUCGCAGUAUUAGUGCAUCACCCUGGAACAGCAUCUUGCUUCCCUCUCAGCCGUGAGAGUCCCCUCUCCUGUCCAUCCUGAUUUGGUGGGCUUGCCACGUAUCUCUCUUGCGGUCGCACUAGUGUGGAAUUCUCGGGUGUCAAGG
B7: ENSMUSG00000029636.244|Wasf3 (ssRNA)
RNA: GGGAGUUCUACAGUCCGACGAUCGCUUCGAUAUCCGCAUGCUAUGACAGGGAAUGCCUGUGGGAUAAUUAAAAAUGGUUUUUGCUCAUGAGUUUGGGAUGUCACCCAGCCGCCCACAUCGCCUGCUAUGUGUGUGGACGCCUGUCCGCUUGGCCAGCUAUCCUGUAACACCUGCCAGUAGUAGGUUUUCCUCAUGUCACUAUGACAGUGAAAGCCCAUGUGCAAGCCCCUCCCUACGCCCUGCUUUGGCGUGUGUCUGAGUGCUCUGUGCUGCGCCAUGGCCAUCCUGGAGCCUGCGCACACGCUCUUGCGGUCGCACUAGUGUGGAAUUCUCGGGUGUCAAGG
B8: ENSMUSG00000061578.1047|Ksr2 (ssRNA)
RNA: GGGAGUUCUACAGUCCGACGAUCGCUUCGAUAUCCGCAUGCUACCUCUCCCUGGAGCUGGCAGCCAUGGUUGAUGGCUAUGGGAUACAAUGUGGAUCUUUAGAUGUGAAAGUCUGAUGACUCAAAUCAAAGUUUGGUUUUUCUUUUCUACUACUCUGAAGGAAAAUCUCAGCUUGGCUAUUUCUUCAUGUUUUAAAAAUGUCUUGACUUCUCUCAGCAACCAACUUCAGGUGCCAGGAUAUGAGAUGCUAAGGUUCAGGGGUGGUGGAGGUGAUUCUAUCCAGUGGCCAGCAAUACCCAAAAGCUCUUGCGGUCGCACUAGUGUGGAAUUCUCGGGUGUCAAGG
B9: ENSMUSG00000042529.396|Kcnj12 (ssRNA)
RNA: GGGAGUUCUACAGUCCGACGAUCGCUUCGAUAUCCGCAUGCUACCUGCCCUGGUUAUGCAGGCUGUACGACGCAGUGUGCAUCAGUCUGAGGAGUCUGGUGGUAAGUAAGCCUCUGCAGCAGACCCUGUCGGAGGCCAUGGGGGCGUGUGUGUGUGUGUGUGUGUGUGUGUGUGUGUGUGUGUGUGUGUGUGUGUGUGAACAUGUGUGAGGGUGUGGAGGUCCCAGGGUGUGUGUAUGUGAAUGUCAGUGGCUUGGGUGCUGUGUGGAGAGAGAGAGAGAGAGAGAGAGAGAGAGAGAGAGAGCUCUUGCGGUCGCACUAGUGUGGAAUUCUCGGGUGUCAAGG

The target of this experiment is TDP-43 (Homo sapiens, UniProt Q13148 1-414). Put plainly: RNA Bind-n-Seq with designed 260-mer pool; 25 mM Tris-HCl, 150 mM KCl, 3 mM MgCl2, BSA (printed 500 mg/mL), 20 units/mL SUPERase IN; pH not stated; 500 nM RNA pool, 1 h, 4 C; TDP-43 5, 50, 500 nM; high values mean tight binding. The settings on record: protein: recombinant; tags: SBP (GST cleaved off with PreScission; pGEX-GST-SBP). Put shortly: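 An in vitro-transcribed pool of 260-nt 3′ UTR oligos (500 nM) was incubated for 1 h at 4 °C with recombinant SBP-tagged TDP-43 at 5, 50 or 500 nM held on streptavidin beads. The buffer contained 25 mM Tris-HCl, 150 mM KCl, 3 mM MgCl2, BSA and SUPERase IN. Biotin-eluted bound RNA was sequenced, and binding, R, is each oligo's normalized read abundance in the bound sample over that in input.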
Chain of TDP-43 (Q13148 whole entry): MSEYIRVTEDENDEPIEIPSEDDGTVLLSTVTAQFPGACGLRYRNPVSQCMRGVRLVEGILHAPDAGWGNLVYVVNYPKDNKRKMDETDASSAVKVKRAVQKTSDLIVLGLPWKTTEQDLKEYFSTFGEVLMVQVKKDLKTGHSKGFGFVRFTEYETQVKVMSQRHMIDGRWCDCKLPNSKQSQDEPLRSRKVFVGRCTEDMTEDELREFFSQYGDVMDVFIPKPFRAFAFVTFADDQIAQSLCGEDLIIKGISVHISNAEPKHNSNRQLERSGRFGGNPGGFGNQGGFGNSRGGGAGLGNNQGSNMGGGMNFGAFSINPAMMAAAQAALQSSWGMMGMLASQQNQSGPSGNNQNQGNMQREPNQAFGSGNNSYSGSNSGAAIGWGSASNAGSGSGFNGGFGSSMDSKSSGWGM
B1: the binding signal was 0.911 R (bound/input frequency ratio).
The value for B2 was 0.0673 R (bound/input frequency ratio); that for B3 was 2.09 R (bound/input frequency ratio); that for B4 was 0.372 R (bound/input frequency ratio).
The result for B5 reads 0.542 R (bound/input frequency ratio); that for B6, 0.499 R (bound/input frequency ratio).
The result for B7 reads 0.625 R (bound/input frequency ratio); that for B8, 0.12 R (bound/input frequency ratio).
With B9, the binding signal is 7.9 R (bound/input frequency ratio).
